Data from PubChem BioAssay (Tox21).
A number with no mark means an inactive call. Results filed as inconclusive are left out. Entries that show only a call come without a potency. Activity calls are given as the source filed them. Unless noted, calls follow the shape of the full dose curve.

Key:
[1] = Nuclear factor erythroid 2-related factor 2/antioxidant responsive element (Nrf2/ARE) small molecule agonists: qHTS cell viability counter screen in human keratinocytes (AID 1919968; active = well fitted curve in the direction sought with a large enough effect in the repeat runs; an effect the other way counts as inactive or inconclusive; also: nearly all actives have a fitted effect of over 55% in size; also: potency is read from the fitted curve at half-maximal effect)
Procedure, shortened: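 Cells of the KeratinoSens line were plated at 1,500 per well and left for 5 h before compound transfer from DMSO stocks. After a 23 h incubation (37 C, 5% CO2), CellTiter-Fluor was added. Signal was taken as fluorescence intensity 1 h later.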

[2] = biological target: Gonadotropin-releasing hormone receptor (Homo sapiens) (UniProt P30968); experiment: Human gonadotropin-releasing hormone receptor (GnRHR) small molecule agonists, calcium flux assay in GnRHR-HEK293 cells (AID 1920063); also: nearly all actives have a fitted effect of over 35% in size
Gonadotropin-releasing hormone receptor (Homo sapiens), sequence (P30968 whole entry, looked up): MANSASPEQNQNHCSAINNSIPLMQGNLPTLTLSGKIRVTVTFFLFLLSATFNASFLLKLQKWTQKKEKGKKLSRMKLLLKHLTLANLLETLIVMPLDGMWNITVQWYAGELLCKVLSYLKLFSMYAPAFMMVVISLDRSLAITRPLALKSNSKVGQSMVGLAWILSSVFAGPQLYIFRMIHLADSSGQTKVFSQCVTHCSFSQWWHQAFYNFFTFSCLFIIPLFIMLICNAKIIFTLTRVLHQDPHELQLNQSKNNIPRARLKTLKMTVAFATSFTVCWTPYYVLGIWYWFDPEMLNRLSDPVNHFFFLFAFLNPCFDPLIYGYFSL
Procedure, shortened: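 Compounds dissolved in DMSO are pin-transferred onto dye-loaded GnRHR-HEK293 cells, which were seeded 18 h before at 37 C/5% CO2. Calcium signal is read as fluorescence intensity at 1 s intervals for 3 min.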

[3] = biological target: KiSS-1 receptor (Homo sapiens) (UniProt Q969F8); experiment: Human kisspeptin (KISS1R) small molecule agonists, calcium flux assay in KISS1R-HEK293 cells (AID 1920064; active = well fitted curve in the direction sought with a large enough effect in the repeat runs; an effect the other way counts as inactive or inconclusive)
KiSS-1 receptor (Homo sapiens), sequence (Q969F8 whole entry, looked up): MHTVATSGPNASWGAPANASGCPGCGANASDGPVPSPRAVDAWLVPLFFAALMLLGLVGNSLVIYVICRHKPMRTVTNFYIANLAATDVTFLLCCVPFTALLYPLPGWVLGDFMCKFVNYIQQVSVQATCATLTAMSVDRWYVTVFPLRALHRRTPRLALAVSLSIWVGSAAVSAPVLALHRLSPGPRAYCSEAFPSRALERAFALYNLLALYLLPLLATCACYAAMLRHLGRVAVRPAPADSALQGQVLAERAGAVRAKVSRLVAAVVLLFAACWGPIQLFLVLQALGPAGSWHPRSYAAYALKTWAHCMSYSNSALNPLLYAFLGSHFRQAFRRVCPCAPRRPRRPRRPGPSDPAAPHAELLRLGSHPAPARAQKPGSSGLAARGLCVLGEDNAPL
Procedure, shortened: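 Cell line: HEK293, stable human KISS1R. Dye loading 1 h at 37 C after 18 h culture. Read: kinetic fluorescence, 480/540 nm, 3 min at 1 s intervals.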

[4] = G protein-coupled receptor (GPCR) small molecule agonists, calcium flux assay: HEK293 wild type cell line counter screen (AID 1920065)
Procedure, shortened: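 Tox21 10K compounds, 15 concentrations each in triplicate, pin-transferred in DMSO onto dye-loaded cells; kinetic read at 480/540 nm for 3 min, 1 s intervals.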

[5] = p53 small molecule agonists, cell-based qHTS assay with rat liver microsomes (AID 1963578)
Procedure, shortened: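 Agonist mode in p53RE-bla reporter cells, with compounds co-incubated 16 h at 37 C alongside 0.5 mg/mL rat liver microsomes and 0.5 mg/mL NADPH (final), followed by a 2 h LiveBLAzer detection step.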

[6] = p53 small molecule agonists, cell-based qHTS assay with human liver microsomes: qHTS cell viability counter screen (AID 1963579); also: nearly all actives have a fitted effect of over 45% in size
Procedure, shortened: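 Metabolically activated exposure: compounds, human liver microsomes and NADPH (0.5 mg/mL final apiece) were added to p53RE-bla cells seeded 5 h earlier, left 16 h at 37 C, and then assessed for viability by CellTiter-Glo luminescence.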

[7] = p53 small molecule agonists, cell-based qHTS assay: qHTS cell viability counter screen (AID 1963581); also: nearly all actives have a fitted effect of over 45% in size
Procedure, shortened: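 ATP content measured by luminescence in HCT-116 p53RE-bla cells treated 16 h at 37 C, same wells as the reporter screen.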

[8] = p53 small molecule agonists, cell-based qHTS assay (AID 1963582; active = well fitted activation curve with a large enough effect in the signal ratio in the repeat runs, not every such curve was filed as active; the % refers to the signal ratio)
Procedure, shortened: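 16 h compound exposure (37 C) of p53 response element–bla cells, preceded by 5 h recovery at 37 C/5% CO2; read-out via LiveBLAzer B/G FRET substrate, 2 h RT, fluorescence intensity.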

[9] = biological target: 5-hydroxytryptamine receptor 2A (Homo sapiens) (UniProt P28223); experiment: 5-hydroxytryptamine receptor 2A (HTR2A) small molecule antagonists, cell-based qHTS assay (AID 1963586); also: nearly all actives have a fitted effect of over 45% in size
5-hydroxytryptamine receptor 2A (Homo sapiens), sequence (P28223 whole entry, looked up): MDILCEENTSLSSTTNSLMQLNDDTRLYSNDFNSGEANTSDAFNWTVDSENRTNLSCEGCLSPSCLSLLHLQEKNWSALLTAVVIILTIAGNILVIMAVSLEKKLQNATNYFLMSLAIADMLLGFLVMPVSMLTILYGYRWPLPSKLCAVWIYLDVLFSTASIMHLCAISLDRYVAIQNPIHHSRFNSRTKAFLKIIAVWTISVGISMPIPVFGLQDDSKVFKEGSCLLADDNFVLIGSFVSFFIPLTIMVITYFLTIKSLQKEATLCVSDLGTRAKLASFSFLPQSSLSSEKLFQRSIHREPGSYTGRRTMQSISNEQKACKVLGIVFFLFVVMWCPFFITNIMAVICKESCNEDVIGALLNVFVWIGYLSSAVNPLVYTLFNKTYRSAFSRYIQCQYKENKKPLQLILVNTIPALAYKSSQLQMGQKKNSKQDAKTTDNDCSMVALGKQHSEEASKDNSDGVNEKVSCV
Procedure, shortened: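 CHO cells stably expressing human HTR2A were plated for 18 h at 37 C, then loaded with calcium dye for 1 h. Compounds were preincubated 5 min at room temperature before DOI (4 nM solution) was added. Kinetic fluorescence was read for 3 min.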

[10] = biological target: 5-hydroxytryptamine receptor 2A (Homo sapiens) (UniProt P28223); experiment: 5-hydroxytryptamine receptor 2A (HTR2A) small molecule agonists, cell-based qHTS assay (AID 1963587); also: nearly all actives have a fitted effect of over 30% in size
Procedure, shortened: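 Kinetic calcium-flux fluorescence (2 min, 1 sec intervals) after compound addition in agonist mode. HTR2A-CHO cells were cultured 18 h, then dye-loaded 1 h at 37 C.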

[11] = biological target: Muscarinic acetylcholine receptor M1 (Homo sapiens) (UniProt P11229); experiment: Cholinergic receptor muscarinic 1 (CHRM1) small molecule antagonists, cell-based qHTS assay (AID 1963588); also: nearly all actives have a fitted effect of over 40% in size
Muscarinic acetylcholine receptor M1 (Homo sapiens), sequence (P11229 whole entry, looked up): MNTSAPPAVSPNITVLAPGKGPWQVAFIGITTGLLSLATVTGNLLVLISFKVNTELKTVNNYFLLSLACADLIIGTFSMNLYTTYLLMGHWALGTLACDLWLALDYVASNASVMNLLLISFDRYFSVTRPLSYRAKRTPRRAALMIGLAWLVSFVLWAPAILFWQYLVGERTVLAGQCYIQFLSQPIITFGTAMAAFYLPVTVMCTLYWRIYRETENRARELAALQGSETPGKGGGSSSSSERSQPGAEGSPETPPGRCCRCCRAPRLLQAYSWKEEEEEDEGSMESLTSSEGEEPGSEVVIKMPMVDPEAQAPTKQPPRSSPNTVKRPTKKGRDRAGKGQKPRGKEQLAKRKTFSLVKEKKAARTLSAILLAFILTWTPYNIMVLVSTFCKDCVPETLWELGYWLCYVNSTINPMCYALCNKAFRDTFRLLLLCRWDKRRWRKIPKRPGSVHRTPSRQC
Procedure, shortened: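 Compounds were tested at 15 concentrations in three independent runs. Dye-loaded CHRM1-CHO cells were exposed 5 min at room temperature before stimulation by acetylcholine added at 50nM. Intracellular calcium was read kinetically on FDSS for 3 min.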

[12] = biological target: Muscarinic acetylcholine receptor M1 (Homo sapiens) (UniProt P11229); experiment: Cholinergic receptor muscarinic 1 (CHRM1) small molecule agonists, cell-based qHTS assay (AID 1963589); also: nearly all actives have a fitted effect of over 35% in size
Procedure, shortened: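 Homogeneous fluorescence calcium flux, agonist mode. Human M1-expressing CHO cells; compound dosed at 15 concentrations, three independent runs; signal sampled every 1 sec.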

[13] = cAMP Responsive Elements (CRE) small molecule agonists, cell-based qHTS assay (AID 1963590)
Procedure, shortened: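 HEK 293T cells stably bearing CRE-bla were plated at 2,000 cells per well and rested 18 h. Compounds, positive controls or DMSO were added for 3 h at 37 C. LiveBLAzer B/G substrate was then loaded for 2 h at room temperature.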

[14] = cAMP Responsive Elements (CRE) small molecule antagonists, cell-based qHTS assay (AID 1963591; active = well fitted inhibition curve with a large enough effect in the signal ratio in the repeat runs, not every such curve was filed as active; the % refers to the signal ratio)
Procedure, shortened: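 First, CRE-bla HEK293T cells settled 18 h at 37 C. Next, compound and 0.25 uM final NKH477 were applied for 3 h. Last, LiveBLAzer B/G substrate was loaded for 2 h at room temperature.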

[15] = biological target: Beta-2 adrenergic receptor (Homo sapiens) (UniProt P07550); experiment: Adrenergic beta2 receptor (ADRB2) small molecule antagonists, cell-based qHTS assay (AID 1963592); also: series mostly up to about 92 µM; nearly all actives have a fitted effect of over 50% in size
Beta-2 adrenergic receptor (Homo sapiens), sequence (P07550 whole entry, looked up): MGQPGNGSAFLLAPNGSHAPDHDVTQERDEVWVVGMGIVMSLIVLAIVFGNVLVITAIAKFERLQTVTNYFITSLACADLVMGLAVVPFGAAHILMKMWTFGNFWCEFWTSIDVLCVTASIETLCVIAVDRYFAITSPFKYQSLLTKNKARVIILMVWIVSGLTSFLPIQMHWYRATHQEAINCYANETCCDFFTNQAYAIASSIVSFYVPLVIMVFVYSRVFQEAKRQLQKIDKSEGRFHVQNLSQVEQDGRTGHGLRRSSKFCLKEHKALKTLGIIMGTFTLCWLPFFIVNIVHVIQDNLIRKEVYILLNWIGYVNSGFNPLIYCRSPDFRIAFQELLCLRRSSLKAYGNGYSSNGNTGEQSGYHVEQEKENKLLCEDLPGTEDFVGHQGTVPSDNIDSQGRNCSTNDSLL
Procedure, shortened: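 Assay format: CHO-ADRB2 cells, 18-20hr seeding at 37C/5% CO2, then compound plus 1nM isoproterenol agonist mix for 0.5hr RT. Homogeneous time-resolved fluorescence cAMP detection after 1hr, expressed as 665/615 nm ratio.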

[16] = biological target: D(2) dopamine receptor (Homo sapiens) (UniProt P14416); experiment: Dopamine D2 receptor (DRD2) small molecule agonists, cell-based qHTS assay (AID 1963594); also: nearly all actives have a fitted effect of over 35% in size
D(2) dopamine receptor (Homo sapiens), sequence (P14416 whole entry, looked up): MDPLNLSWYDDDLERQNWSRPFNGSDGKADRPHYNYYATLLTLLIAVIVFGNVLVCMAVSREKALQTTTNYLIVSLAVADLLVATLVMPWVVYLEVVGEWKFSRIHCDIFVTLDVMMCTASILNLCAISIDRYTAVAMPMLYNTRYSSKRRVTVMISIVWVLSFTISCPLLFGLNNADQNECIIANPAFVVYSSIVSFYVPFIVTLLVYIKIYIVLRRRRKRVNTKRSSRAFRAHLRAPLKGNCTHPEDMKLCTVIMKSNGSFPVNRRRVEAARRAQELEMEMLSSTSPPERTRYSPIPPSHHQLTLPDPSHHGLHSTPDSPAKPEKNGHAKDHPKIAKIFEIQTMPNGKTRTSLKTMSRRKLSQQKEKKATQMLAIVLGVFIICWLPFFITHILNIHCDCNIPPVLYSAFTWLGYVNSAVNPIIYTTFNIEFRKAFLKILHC
Procedure, shortened: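 cAMP accumulation in DRD2-HEK293 cells measured by HTRF after 1 h detection; compounds added 10 min before NKH477 (200nM […]) forskolin-analogue stimulation, 30 min at room temperature, with Ro20-1724 present at 0.1 mM final.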

[17] = biological target: D(2) dopamine receptor (Homo sapiens) (UniProt P14416); experiment: Dopamine D2 receptor (DRD2) small molecule antagonists, cell-based qHTS assay (AID 1963595; active = well fitted inhibition curve with a large enough effect in the signal ratio in the repeat runs, with a control signal flat; the % refers to the signal ratio)
Procedure, shortened: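 HEK293 cells stably expressing DRD2, preincubated with 0.1 mM Ro20-1724 and compounds 10 min, were stimulated with 200 nM NKH477 plus 12 nM quinpirole for 30 min at room temperature; cAMP measured by HTRF (665/620 nm).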

[18] = p53 small molecule agonists, cell-based qHTS assay with rat liver microsomes: qHTS cell viability counter screen (AID 1963580); also: nearly all actives have a fitted effect of over 45% in size
Procedure, shortened: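 Cytotoxicity counter screen: intracellular ATP read by CellTiter-Glo luminescence in the p53 reporter wells. HCT-116 p53RE-bla cells were treated for 16 h at 37 C alongside rat liver microsomes and NADPH, each 0.5 mg/mL final.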

[19] = biological target: Beta-2 adrenergic receptor (Homo sapiens) (UniProt P07550); experiment: Adrenergic beta2 receptor (ADRB2) small molecule agonists, cell-based qHTS assay (AID 1963593);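 also: CHO cells stably overexpressing human ADRB2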
Procedure, shortened: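 CHO cells stably over-expressing ADRB2 were plated overnight at 37C, then dosed with compounds plus a stimulation mix containing 100uM IBMX and 25uM Ro-20-1724 for 0.5hr at room temperature. cAMP was measured by HTRF competition, 1hr.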

Structure (SMILES)	Potency [1]	Potency [2]	Potency [3]	Potency [4]	Potency [5]	Potency [6]	Potency [7]	Potency [8]	Potency [9]	Potency [10]	Potency [11]	Potency [12]	Potency [13]	Potency [14]	Potency [15]	Potency [16]	Potency [17]	Potency [18]	Potency [19]
c1ccc2c(c1)ccc1c3ccccc3ccc21	inactive	inactive	inactive	inactive	inactive	inactive	inactive	inactive	inactive	inactive	inactive	inactive	inactive	inactive	inactive	inactive	inactive		
C/C(C=O)=C\c1ccccc1	inactive	inactive	inactive	inactive		inactive	inactive		inactive	inactive	inactive	inactive	inactive	inactive	inactive	inactive	inactive	inactive	
Brc1cc2ccccc2c2ccccc12	30.9 µM (active)	inactive	inactive	inactive	inactive	inactive	inactive		inactive	inactive	inactive	inactive	inactive				inactive	inactive	
CC(=O)CC(=O)Nc1ccc(S(=O)(=O)O)cc1	inactive	inactive	inactive	inactive	inactive	inactive		inactive	inactive		inactive	inactive	inactive	inactive	inactive	inactive	inactive		inactive
CCCCN(CCO)CCCC	inactive	inactive	inactive	inactive		inactive	inactive		inactive	inactive	inactive	inactive	inactive	inactive	inactive	inactive	inactive	inactive	inactive
CC/C=C\CCCCCO	inactive	inactive	inactive	inactive	inactive	inactive	inactive	inactive			inactive	inactive	inactive		inactive	inactive	inactive	inactive	inactive
CCCCCC/C=C\CCCCCCCC(=O)O	inactive	inactive	inactive	inactive	inactive	inactive	inactive	inactive		inactive	inactive	inactive	inactive	inactive	inactive	inactive	inactive	inactive	inactive
